Measured values as given in PubChem BioAssay AID686979 (National Center for Advancing Translational Sciences (NCATS), 2013).
“And” between values parts separate entries of the source, which are not always exact repeats. Equal values may be shown once. Screen size: about 420,000 compounds; about 50,000 (12%) were called active. Inconclusive results (about 26%) are left out. Calls follow the shape of the dose curve; as a rule, active = well fitted inhibition curve with a large enough effect; inconclusive = small, poorly fitted or top-dose-only effect; inactive = flat fitted curve, though single readings scatter. The sample as a whole holds a higher share of actives than the screen did.

assay: qHTS for Inhibitors of human tyrosyl-DNA phosphodiesterase 1 (TDP1): qHTS in cells in presence of CPT; details: chicken DT40 Tdp1-/-;hTDP1 cells + 20 nM CPT, ATP luminescence, 48 h; series mostly up to 46.2 µM; activity change, negative = growth inhibition: at the top concentration; also: nearly all actives have a fitted effect of over 55% in size
Method in brief: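 Cell growth measured by CellTiter-Glo luminescence after a minimum 48 h, 37 C compound exposure with 20 nM CPT in Tdp1-knockout DT40 cells stably expressing hTDP1, seeded 400/well; qHTS titration format.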
% is scaled to controls: 0 for no effect and ±100 for the full control effect; potency is read from the fitted curve at half-maximal effect.

SMILES	activity change, negative = growth inhibition	Potency
O=c1c(=O)n(Cc2c(F)cccc2Cl)ccn1Cc1ccccc1	-23.7% (inactive)	
O=C(C(Cl)Cl)N1CCN(c2ccccn2)CC1	6.47% (inactive)	
Cc1ccc(/C=N/NC(=O)COc2ccccc2-c2ccccc2)cc1		0.164 µM (active)
CC(C)(C)NC(=O)NC(=O)CN1CCC(Cc2ccccc2)CC1	-23.6% (inactive)	
Cc1ccc(C)c2sc(NC(=O)c3ccc(S(=O)(=O)N4CCCC4)cc3)nc12		29.1 µM (active)
O=C(NCc1ccco1)c1cccc(-c2ccc3nncn3c2)c1	-0.594% (inactive)	
Cc1ccc(C)c(NC(=O)C(c2ccccc2)N2CCN(CC(=O)NC3CC3)CC2)c1 (centres undefined)	-36.9% (inactive)	
CCOC(=O)CCC(NC(=O)c1ccc(CNc2nc3cc(C(F)(F)F)ccc3nc2C(=O)OCC)cc1)C(=O)OCC (centres undefined)	-2.32% (inactive)	
COc1ccc(OCCCCN2CCC(C)CC2)cc1	-3.58% (inactive)	
COc1ccccc1-n1nnnc1SCC(=O)NC(=O)Cc1ccccc1	-8.14% (inactive)	
COc1ccc(-c2cc(C(=O)NC(Cc3c[nH]c4ccccc34)C(=O)O)c(C)o2)cc1OC (centres undefined)		29.1 µM (active)
COC(=O)c1ccc(COC(=O)c2cnccn2)cc1	13.1% (inactive)	
COc1cccc(N(CC(=O)NC2CCCC2)C(=O)Cn2nnc(-c3ccc(C)o3)n2)c1	5.02% (inactive)	
Cc1ccc2[nH]c(=O)c(CN(CCCN(C)C)C(=O)Nc3cccc(Cl)c3)cc2c1		20.6 µM (active)
CN(CC(O)COc1ccc(S(=O)(=O)N2CCOCC2)cc1Cl)C1CCCCC1 (centres undefined)	-8.6% (inactive)	
CCc1ccc(C(=O)NN=C2CCCCCC2)s1	3.08% (inactive)	
COc1ccccc1NC(=O)c1cc(Cl)nc2ccccc12	6.57% (inactive)	
COc1ccc(S(=O)(=O)N2CCCCC2)cc1Br	0.0514% (inactive)	
COC(=O)c1cccc(-n2[nH]nnc2=S)c1	-28.1% (inactive)	
C/C(Cc1ccccc1)=N\NC(=O)CNC(=O)c1ccccc1Cl	-4.25% (inactive)	
Cc1ccc(SCCC(=O)NC(C(C)C)C(C)C)cc1	-19.8% (inactive)	
CC[C@]12c3[nH]c4ccc(OC)cc4c3CCN1C(=O)C(CC(=O)NCc1ccco1)C[C@@H]2C(=O)N1CCN(C(=O)C2CC2)CC1 (some centres undefined)	-10% (inactive)	

SMILES	activity change, negative = growth inhibition	Potency
Cc1cc(C)n(-c2c(F)c(F)c(COC(=O)c3ccccc3)c(F)c2F)n1	-8.41% (inactive)	
CC(C)[C@@H]1NC(=O)[C@H](Cc2ccccc2)NC(=O)[C@@H](CC(=O)O)NC(=O)CNC(=O)[C@H](CCCNC(=N)N)NC1=O	0.634% (inactive)	
COc1ccccc1C(=O)N/C(=C/c1ccc2c(c1)OCO2)C(=O)Nc1cccc(C(=O)O)c1	-15.3% (inactive)	
Cc1ccn2cc(C(=O)NC3CCN(Cc4ccccc4)CC3)nc2c1	-22.4% (inactive)	
Oc1ccc(-c2[nH]ncc2-c2nc3ccccc3s2)c(O)c1	-5.33% (inactive)	
COc1ccc(CC(=O)NCc2nnc(SCC(=O)Nc3nccs3)n2C)cc1	-10.1% (inactive)	
COc1ccc(S(=O)(=O)Nc2ccc3c(c2)OCO3)cc1Cl	-21.9% (inactive)	
CN(C(=O)CCNC(=O)Cn1ccc2ccccc2c1=O)c1ccc(Br)cc1	1.39% (inactive)	
O=C(Nc1cccc(S(=O)(=O)Nc2ccc(Cl)cc2)c1)c1ccc2c(c1)OCCO2		13 µM (active)
NS(=O)(=O)c1ccc(CCNS(=O)(=O)c2cccc3cccnc23)cc1	9.19% (inactive)	
S=c1[nH]nc(-c2ccc(Cl)cc2)n1CC1CCCO1 (centres undefined)	-28.6% (inactive)	
Cn1cnc([N+](=O)[O-])c1Nc1ccccc1O	-9.13% (inactive)	
CCC(C)c1ccc(NC(=S)NCc2ccccn2)cc1 (centres undefined)	-8.87% (inactive)	
CCn1c(SCC(=O)N/N=C/c2ccccc2OCC(=O)O)nnc1-c1ccc(C(C)(C)C)cc1	9.93% (inactive)	
Cc1coc2c1c(C)cc1oc(=O)c(CC(=O)NCC(=O)N[C@H](C(=O)O)C(C)C)c(C)c12	-0.893% (inactive)	
CCc1ccc(C(CNc2nc(C(F)(F)F)nc3ccccc23)N(C)C)cc1 (centres undefined)		16.4 µM (active)
CC1=NN(C(=O)c2ccc(Br)cc2)C(O)(c2ccccc2)C1 (centres undefined)	-21% (inactive)	
COc1ccccc1N(C)S(=O)(=O)c1ccc(C(=O)N2CCC(C(N)=O)CC2)cc1	-21% (inactive)	
O=C1COc2ccc(S(=O)(=O)NCCc3ccc(Cl)cc3)cc2N1	-22.5% (inactive)	
Cc1ccc(C=O)cc1Cl	-16.7% (inactive)	
O=C1C(=O)N(c2ccccc2)C(c2ccccc2)C1c1ccccc1 (centres undefined)	-1.33% (inactive)	
O=C(NCc1ccc2c(c1)OCO2)c1ccc(Cl)s1	-3.29% (inactive)	

SMILES	activity change, negative = growth inhibition	Potency
FC(F)(F)c1nnc2c3ccccc3c(Cl)nn12		5.17 µM (active)
CCC(C)[C@H](NC(=O)N1CCn2c1nc1ccccc12)C(=O)NCc1ccc(OC)cc1 (some centres undefined)		20.6 µM (active)
CS(=O)(=O)N1CCN(C(=O)CSc2ccccc2)CC1	24.3% (inactive)	
O=C(COC(=O)Cc1ccc(Cl)cc1Cl)NCc1ccco1	-8.95% (inactive)	
COc1ccc(NC(=O)CS(=O)(=O)c2ccccc2)cc1	31.2% (inactive)	
COc1cccc(NC(=O)C2CCCN(c3ncnc4c3nc3n4CCCCC3)C2)c1 (centres undefined)		20.6 µM (active)
O=C(CO/N=C/c1ccccc1OC(F)F)NC1CCCC1	3.7% (inactive)	
O=C(Nc1nnc(CCOCCOCCc2nnc(NC(=O)c3ccco3)s2)s1)c1ccco1	-11.4% (inactive)	
COCCNC(=O)C(c1ccc(C)o1)N(Cc1cccs1)C(=O)c1snc(C(N)=O)c1N (centres undefined)	-20.2% (inactive)	
COc1cc2c(cc1OC)CC(=O)N(CCCN(C)C[C@H]1Cc3cc(OC)c(OC)cc31)CC2	1.31% (inactive)	
CNc1cncc(-c2cccc(C(=O)N3CCOCC3)c2)n1	-12.1% (inactive)	
S=c1[nH]nc(-c2cccs2)n1/N=C/c1cccs1	2.49% (inactive)	
Cc1ccc(C(=O)COC(=O)c2cccc(N3C(=O)c4c(C)nc5ccccc5c4C3=O)c2)cc1C	1.34% (inactive)	
CC1(C)CC(=O)C=C(c2ccc(Cl)c(C(F)(F)F)c2)C1	-27.7% (inactive)	
O=C(NNC(=O)c1ccccc1O)c1ccccc1O		5.17 µM (active)
CCOc1ccc2ccccc2c1/C=N/NC(=O)c1c(C)cc(C)[nH]c1=O	10.1% (inactive)	
CC1CN(C(=O)CCC(=O)NCc2cccnc2)c2ccccc2O1 (centres undefined)	-11.9% (inactive)	
O=C(Nc1nnc(S(=O)(=O)N2CCCCCC2)s1)c1cccc(Br)c1		5.8 µM (active) and 25.9 µM (active)
O=C(COC(=O)CNC(=O)C1CCCCC1)Nc1cccc(F)c1	-5.92% (inactive)	
COc1ccccc1OCCOc1ccc(/C=C2\C(=N)N3N=C(C)SC3=NC2=O)cc1	5.82% (inactive)	
